Active and inactive are the calls of the source.

The nature of the assay: E. coli acrAB mutant growth effects, primary screen, E. coli filamentation inducers, strain DRC39, OD650, 24 h (AID 1178).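 Also: growth measured as culture turbidity by optical density at 650 nm; test concentration not given here.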 As to conditions: higher = more signal, called active from +8 up or from −8 down.
For `C=CCN1C(=O)[C@@]2(O[C@@H](CCO)[C@H]([Si](C)(C)c3ccc(OC)cc3)[C@H]2C)c2cc(NC(=O)[C@H](C)O)ccc21`, the z-score is 0.895 (inactive). `COC(=O)[C@@]1(Cc2ccc(OC)cc2)[C@H]2c3cc(C(=O)N4CCCC4)n(CCF)c3C[C@H]2CN1C(=O)c1ccccc1`: the z-score is -1.52 (inactive).

As for `O=C1N(Cc2ccccc2)c2ccccc2[C@H]2OC(c3ccc(OCCCO)cc3)=N[C@@]12CCS(=O)(=O)c1ccccc1`, the z-score is 0.244 (inactive).

`CC(=O)NCCCC[C@@H]1NC(=O)[C@@H]2C[C@H](C(=O)NCCCC[N+](C)(C)C)[C@H](c3cccc(OCCO)c3)N2C1=O`: the z-score is -0.0845 (inactive).

Regarding `COCCCNC(=O)[C@@]1(Cc2ccccc2I)c2ccccc2C(=O)N(Cc2ccccc2Cl)[C@H]1c1ccc(CO)cc1`, the z-score was 0.0867 (inactive). For the molecule `COCCCNC(=O)[C@@]1(Cc2ccccc2CN=[N+]=[N-])N=C(c2ccc(OCCCO)cc2)O[C@H]1c1ccccc1N=[N+]=[N-]`, the z-score is 1.86 (inactive). Under `NCCCCCCNC(=O)[C@H]1C[C@H]2C(=O)N3CCC[C@H]3C(=O)N2[C@H]1c1ccc(O)cc1` stands 0.0967 (inactive). For the molecule `C=C(/C(=C/C[C@@H](OC(=O)c1ccncc1)c1cccc(OCCO)c1)c1cc(C(=O)OC)ccc1OC)C(C)C`, the z-score is 2.07 (inactive).

Consider `CN1C(=O)C2C=CC(C(O)COCc3ccccc3)N(Nc3ccccc3)C2C1=O` (stereo not given), for which the z-score was -0.925 (inactive). Under `C=C[C@@H](O)[C@H]1CC(c2ccccc2)=NO1` stands -0.105 (inactive); under `COC(=O)[C@@]1(Cc2ccc(OC)cc2)[C@H]2c3cc(C(=O)N(C)C)n(CCF)c3C[C@H]2CN1C(=O)c1ccccc1`, 0.471 (inactive); under `C=CCC(OC(C)=O)[C@@H]1[C@@H](N(Cc2ccc(-c3cccc(C(F)(F)F)c3)o2)C(=O)c2cccc3ccccc23)c2cc(OCCCO)ccc2N1C(=O)c1ccc(-c2ccccc2)cc1` (stereo not given in full), 0.147 (inactive).

With `COc1cc(NN2C(C(O)c3ccc(I)cc3)C=CC3C(=O)N(C)C(=O)C32)cc(OC)c1OC` (stereo not given), the z-score is 0.168 (inactive). Under `C=CCC(OC(C)=O)[C@@H]1[C@@H](N(Cc2cccc3ccccc23)C(=O)Cc2ccc(F)cc2)c2cc(OCCCO)ccc2N1C(=O)Cc1ccc(OC)cc1` (stereo not given in full) stands 0.248 (inactive); under `C=CCOC(=O)[C@@H]1[C@H]2C(=O)O[C@H](c3ccccc3)[C@H](c3ccccc3)N2[C@H](c2ccc(OCCOC(=O)[C@H]3C[C@H]4C(=O)N[C@@H](Cc5ccccc5)C(=O)N4[C@H]3c3cccc(OCCO)c3)cc2)[C@@]12C(=O)Nc1ccc(I)cc12`, -0.847 (inactive). With `CC(C)c1ccc(NN2C(C(O)c3cccs3)C=CC3C(=O)N(c4ccccc4)C(=O)C32)cc1` (stereo not given) the figure was -0.649 (inactive); with `CC1CC/C=C\[C@H]2OC34C=CCN(Cc5ccccc5)C(=O)[C@H]3N(CCO)C(=O)[C@@H]4C2C(=O)O1` (stereo not given in full), 0.98 (inactive). Take `COCCOC(=O)N1C(=O)[C@@]2(c3cc(C#CC4(O)CCCCCC4)ccc31)[C@H](C(=O)N1CCc3cc(OC)c(OC)cc3C1)[C@H]1C(=O)O[C@H](c3ccccc3)[C@H](c3ccccc3)N1[C@@H]2c1ccccc1OCCO`: the z-score is -0.0554 (inactive). With `COc1ccc([Si](C)(C)[C@H]2[C@H](CC(=O)N3CCC[C@H]3CO)O[C@@]3(C(=O)N(Cc4ccc(N5C(=O)c6cccc7cccc5c67)cc4)c4ccccc43)[C@@H]2C)cc1` the figure was -0.788 (inactive); with `C=C(C(=O)CC[C@H](OC(=O)c1cccnc1)c1ccc(OCCO)cc1)C(C)C`, -0.97 (inactive). With `COC(=O)[C@@]1(Cc2ccccc2)[C@H]2c3cc(C(=O)N4CCCC4)n(CCO)c3C[C@H]2CN1C(=O)c1ccccc1` the figure was 0.355 (inactive); with `C=CCNC(=O)[C@H]1[C@@H]2C(=O)O[C@@H](c3ccccc3)[C@@H](c3ccccc3)N2[C@@H](c2ccc(OCCO)cc2)[C@]12C(=O)N(C(=O)OCCOC)c1ccc(C#CC3=CCCCC3)cc12`, -0.178 (inactive); with `O=C1C2C=CC(C(O)c3cccc4ccccc34)N(Nc3ccccc3)C2C(=O)N1c1ccccc1` (stereo not given), -0.148 (inactive). For the molecule `Cc1ccc(S[C@]2(C(=O)O)CC(=O)N(C3CCCCC3)[C@@H]2c2ccc(CO)cc2)cc1`, the z-score was 0.643 (inactive). For the molecule `CC(=O)NCCCC[C@@H]1NC(=O)[C@H]2C[C@@H](C(=O)NCCCCCN)[C@@H](c3cccc(OCCO)c3)N2C1=O`, the z-score is 1.03 (inactive).

Regarding `C=C(CCCC)/C(=C/C[C@@H](OC(=O)c1ccncc1)c1ccccc1OCCO)c1cc(C(=O)OC)ccc1OC`, the z-score is 0.275 (inactive). For the molecule `C=CC[C@]1(C(=O)N2CCOCC2)N=C(c2ccc(OCCCO)cc2)O[C@H]1c1ccccc1CN=[N+]=[N-]`, the z-score is -0.186 (inactive). With `C=C(C)[C@@H]1CC=C(C(O)C2C=CC3C(=O)N(C4CCCCC4)C(=O)C3N2Nc2ccc(OC)cc2)CC1` (stereo not given in full) the figure was -0.703 (inactive).

Regarding `CC1(C)[C@@H]2CC(C(O)C3C=CC4C(=O)N(c5ccccc5)C(=O)C4N3Nc3ccccc3F)=C[C@@H]1C2` (stereo not given in full), the z-score is 0.018 (inactive). With `[N-]=[N+]=NCc1ccccc1[C@H]1OC(c2ccc(OCCCO)cc2)=N[C@@]1(Cc1ccccc1N=[N+]=[N-])C(=O)N1CCCCC1` the figure was -0.457 (inactive); with `CC(C)N1CC=CC23O[C@@H]4C=CCOC(=O)[C@@H]4[C@H]2C(=O)N(CCCCCCO)[C@@H]3C1=O` (stereo not given in full), 0.412 (inactive). Consider `CN1C(=O)C2C=CC(C(O)C3CCCCC3)N(N(c3ccccc3)c3ccccc3)C2C1=O` (stereo not given), for which the z-score was -0.881 (inactive).

Regarding `CC(C)(C)OC(=O)CC[C@]1(C(=O)O)COC(c2ccc(OCCCO)cc2)=N1`, the z-score was -0.341 (inactive). On to `O=C1O[C@H](c2ccccc2)[C@H](c2ccccc2)N2[C@H]1[C@@H](C(=O)N1CCN(c3ncccn3)CC1)[C@]1(C(=O)Nc3ccc(C#CCCO)cc31)[C@H]2c1ccc(OCCO)cc1`, for which the z-score is 0.275 (inactive). On to `CN1C(=O)C2C=CC(C(O)c3cccc4ccccc34)N(NC(=O)OC(C)(C)C)C2C1=O` (stereo not given), for which the z-score is -0.555 (inactive).

For the origin of these results see PubChem BioAssay.
